Laboratory results from PubChem BioAssay (NCI).
Compounds without any hit were thinned out: in the full panel of roughly 83,000, 20% have a hit.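 Assay: single dose, 48 h. Readout: percent growth (0 = no net growth; negative = cell death). Active: <10.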 Values without a mark were called inactive. The source made the active and inactive calls.

Test system: HL-60(TB) leukemia
Assay: NCI-60 one-dose screen, 48 h (100 = growth as untreated, 0 = no growth, -100 = all killed)
Details: 10 µM unless noted

Compound | growth
CCCCCCCCCC[N+](C)(C)N | 90.2%
COc1ccc2c(c1)N(Cc1ccc(Cl)cc1)CCC2N1CCCC1=O (stereo not given) | 53.9%
CC[C@H](C)[C@@H]1NC(=O)[C@H]([C@@H](C)O)NC(=O)C(Cc2ccccc2)NC(=O)[C@@H]2CCCN2C(=O)C(C(C)C)NC(=O)C(Cc2ccccc2)NC(=O)CNC(=O)[C@@H]2CCCN2C1=O (stereo not given in full) | 5.19% (active)
Brc1ccc(SSc2ccc(Br)cc2)cc1 | 70.9%
Cc1oc(-c2ccc(Cl)cc2)nc1C1=NN(C(=O)c2ccncc2)C(c2ccccc2)C1 (stereo not given) | 97.7%
CC(C)OCC(CCl)OC(=O)Nc1ccccc1 (stereo not given) | 97.3%
CC[C@@](C)(NC(=O)[C@H](C)NC(=O)CCNC(=O)C(C)(C)NC(=O)[C@H](C)NC(=O)[C@@H]1CCCN1C(=O)[C@@](C)(CC)NC(=O)[C@H](Cc1ccccc1)NC(=O)C1CCCN1C(=O)C(C)(C)NC(=O)C1CCCN1C(=O)C(C)(C)NC(C)=O)C(=O)NCCC(=O)N[C@@H](CC(C)C)C(=O)NC(C)(C)C(=O)NCCC(=O)N[C@@H](CC(C)C)C(=O)NC(C)(C)C(=O)NC(C)(C)C(=O)N[C@@H](CC(C)C)C(=O)NCCC(=O)NCO (stereo not given in full) | -62.3% (active)
COC1=CC(c2ccc[nH]2)=N/C1=C\c1[nH]c(C)c(C(=O)Oc2ccccc2)c1C | 11.4%
Cc1cc2cc3c(=O)[nH]c(=O)cc-3n(CC(O)C(O)C(O)CO)c2cc1C (stereo not given) | 102%
COc1ccc2cc(C3=CC(=O)CCC3)ccc2c1 | 89.7%
